Compounds without any hit were thinned out: in the full panel of roughly 83,000, 20% have a hit.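 Negative percent growth values reflect cell death: -40 means 40% of the cells present at the start died, and -100 means all died.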 Active and inactive are the calls of the source. Rule for the calls: active = growth percent below 10; inactive = the rest.
System: DU-145 prostate
Assay: NCI-60 one-dose screen, 48 h (100 = growth as untreated, 0 = no growth, -100 = all killed)
Conditions: 10 µM unless noted

| SMILES | growth |
| --- | --- |
| COc1ccc(/C=C/C(=O)/C=C(/C=C/c2ccc(OC)c(OC)c2)OB(F)F)cc1OC | 35.1% (inactive) |
| COc1cc(/C=C/C(=O)/C=C/c2cc3ccc(Cl)cc3[nH]c2=O)ccc1O | 45.9% (inactive) |
| CCCCn1c(=O)c(/C=C/C(=O)/C=C/c2cc3ccccc3n(CCCC)c2=O)cc2ccccc21 | -7.95% (active) |
| COc1ccc(-c2nc(C#N)c(NCC(c3ccco3)N3CCCC3)o2)cc1 (stereo not drawn) | 49.2% (inactive) |
| N#C/C(=C/c1ccc(O)c([N+](=O)[O-])c1)c1nc(-c2ccc([N+](=O)[O-])cc2)cs1 | 60.3% (inactive) |
| C=C1C(=O)O[C@H]2[C@H]1CC/C(COC(=O)CCCCC(=O)OC/C1=C/CC[C@@]3(C)O[C@H]3[C@H]3OC(=O)C(=C)[C@@H]3CC1)=C\CC[C@@]1(C)O[C@@H]21 | 56.2% (inactive) |
| CCOC(=O)c1c(C(F)(F)F)n([O-])c2ccc(Cl)cc2[n+]1=O | -95.7% (active) |
| COc1ccc(-c2nc(C#N)c(NCC(c3ccc(Cl)cc3)N3CCCCC3)o2)cc1 (stereo not drawn) | 94% (inactive) |
| O=CN1N=C(c2ccc(Cl)cc2)CC1c1cccc(Nc2ccnc3cc(C(F)(F)F)ccc23)c1 (stereo not drawn) | 70.1% (inactive) |
| O=C(CCCCCCCCC(=O)Nc1cccc(C2=NCCN2)c1)Nc1cccc(C2=NCCN2)c1 | 99.8% (inactive) |
| CCOC(=O)C1CCN(S(=O)(=O)/N=C2/NC(=O)NC2=C(Cl)Cl)CC1 | 25.7% (inactive) |
| S=c1ssnc1-c1cc2ccccc2o1 | 97.5% (inactive) |
| NS(=O)(=O)c1ccc(C2C3=C(CCCC3=O)OC3=C2C(=O)c2ccccc2C3=O)cc1 (stereo not drawn) | -99.1% (active) |
| C=C1C(=O)O[C@H]2[C@H]1CCC(/C=N/c1ncc(Br)cc1N)=C\CC[C@@]1(C)O[C@@H]21 | 15.5% (inactive) |
| C#Cc1ccccc1NC(=O)c1sc2nc3c(cc2c1N)CCCCC3 | 104% (inactive) |
| NS(=O)(=O)c1ccc(-n2nc(-c3ccccc3)ccc2=O)cc1 | 109% (inactive) |
| COc1ccc(-c2nnc(N3CCN(C(=O)CN4CCN(c5ccc(OC)cc5)CC4)CC3)nc2-c2ccc(OC)cc2)cc1 | -16.3% (active) |
| N#Cc1ccc(Oc2ccc3ccc(=O)oc3c2)cc1 | 107% (inactive) |
| CC1CCCN(CCCCCOc2ccc3oc4ccccc4c(=O)c3c2)C1 (stereo not drawn) | 85.1% (inactive) |

| SMILES | growth |
| --- | --- |
| CS(=O)(=O)O[C@@H]1C(=O)N(c2cc3c4ccccc4ccc3c3ccccc23)[C@H]1c1ccc(F)cn1 | 11.5% (inactive) |
| C=C1C(=O)O[C@H]2[C@H]1CC/C(C=Nc1c(N)cc(F)cc1Br)=C\CC[C@@]1(C)O[C@@H]21 | 55.2% (inactive) |
| Cc1ccc(SC2c3ccc(C)cc3Oc3nc(N)c(C#N)c(N)c32)cc1 (stereo not drawn) | 92.6% (inactive) |
| O=C(Nc1nccs1)c1noc2ccccc12 | 107% (inactive) |
| C=C(C)[C@@H]1CC[C@]2(C(=O)OCCCC[P+](c3ccccc3)(c3ccccc3)c3ccccc3)CC[C@]3(C)[C@H](CC[C@@H]4[C@@]5(C)CC[C@H](OC(=O)C(Cl)Cl)C(C)(C)[C@@H]5CC[C@]43C)[C@@H]12 | 14.4% (inactive) |
| Cc1cc2ccccc2c[n+]1CC(=O)c1ccc(-c2ccccc2)cc1 | 65.8% (inactive) |
| O=C1Nc2ccc(Cl)cc2/C1=N/c1nc(-c2ccc(F)cc2)cs1 | 69.8% (inactive) |
| COc1cc(/C=N/Nc2nc(-c3ccc(F)cc3)c(C#N)c(N3CCOCC3)n2)ccc1O | 96.3% (inactive) |
| C=C(C)[C@@H]1CC[C@]2(C(=O)N=C=S)CC[C@]3(C)[C@H](CC[C@@H]4[C@@]5(C)CCC(=O)C(C)(C)[C@@H]5CC[C@]43C)[C@@H]12 | 33.5% (inactive) |
| CC1(C)[C@@H](O)CC[C@]2(C)[C@H]3CC[C@@H]4[C@H]5[C@H](c6cn(-c7ccccc7)nn6)CC[C@]5(CO)CC[C@@]4(C)[C@]3(C)CC[C@@H]12 | 95.4% (inactive) |
| COc1cc(/C=C/C(=O)c2ccc(NC(=O)CSc3nnc(-c4cc(OC)c(OC)c(OC)c4)n3-c3ccccc3)cc2)cc(OC)c1OC | 26.5% (inactive) |
| O=c1c2ccccc2n(CC(O)CN2CCCC2)c2c(Br)cccc12 (stereo not drawn) | 105% (inactive) |
| COc1cc(-c2cn(-c3ccc(Cl)c(Cl)c3)c(=O)[nH]2)cc(OC)c1OC | 100% (inactive) |
| COC(=O)c1ccc2c(c1)n(Cc1ccc3ccccc3c1)c[n+]2Cc1ccc2ccccc2c1 | 72.5% (inactive) |
| O=C1NN(c2ccccc2)C(c2ccc(Cl)cc2)N2CCC[C@H]12 (stereo partly drawn) | 100% (inactive) |
| Nc1ccccc1NS(=O)(=O)c1ccc(Cl)cc1 | 94.2% (inactive) |
| CCCCCCN1C(=O)CN=C1Nc1ccc2cc3ccc(NC4=NCC(=O)N4CCCCCC)cc3nc2c1 | 40.5% (inactive) |
| Nc1n[nH]c2cccc(C#Cc3cccc(NC(=O)c4cc(N5CCOCC5)cc(C(F)(F)F)c4)c3)c12 | 64.6% (inactive) |
| Cc1cnc(SCc2ccc(Cl)cc2Cl)nc1Nc1ccc(Cl)c(Cl)c1 | 95.1% (inactive) |

From PubChem BioAssay (NCI)
